# Measurements published in the supplement of paper PMC6555819.
# Test system: VDR:RXRa (NR concentration 270 nM, RXRa partner concentration 90 nM)
# Assay: PBM binding z-score (relative to random genomic background probes); higher = stronger binding; sequences stand for … in GC…GCGATTGACAGCGTAGAATGAAGG
# Protocol: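 Protein-binding microarray (Agilent 4x180K custom design, double-stranded 60-nt probes: 5' GC cap, 34-nt variable region, 24-nt constant primer region; full probe sequence given). Purified or IVT nuclear receptor:RXRα heterodimers (3:1 NR:RXRα, mostly 270:90 nM) or homodimers were incubated for 1 h in PBS with 2% milk and no ligand, then detected with Alexa488 antibodies. Fluorescence from o1-orientation probes (~5 replicates averaged) was converted to z-scores against 500 random hg19 background probes. Variable regions are seed direct-repeat (DR0–DR5) sites, all their single-nucleotide variants and half-site ablations.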
row,Sequence,PBM binding z-score
1,GTACCAAGGTGATTAGGTCGTTGATGAGTAGGCG,0.223
2,TCAGACAGGTGAAGGGAACTCAGGTACGCAGTCG,0.951
3,CCGACTGGGCCAAAGGTTACCATACTCAGTACGA,1.21
4,TCTTGTAGATAAAGCAGGTTAAGAAAGCCTGAGT,0.751
5,GCTGGTAGATCAAGGTTAAGAAAGACTAAGCTAA,0.201
6,TCTTGTAGATCACCAGGAGGTTAAGAAAGATCGA,0.799
7,TCGAGTAGGTTAGTCGGGGCTTTCAGCCAACATA,-0.0861
8,GCTGCAAGGTCAGGTTGGTCAGCTAACGGGTACG,2.81
9,GGAACGAGGGCATTCGAGTTGATACCATGGCGAT,3.67
10,CTACCAAGGTGAACAAGGTCGGTGATTACTATTC,4.17
11,TCTCGGAGGACGCGAAGGTCAGAGCTTTCCAGAG,1.23
12,TGAATGAGGTTATAACATCAGGGAACGTTGCAAA,1.11
13,TCTTGTAGATCAGCAGGAGGTTAAGAAAGATCGA,0.561
14,ACTAGCAGTCCAAGTTTGGGTCACTCAAACAAAG,0.754
15,GCAGCTAGGTCAGGTTGGTCAGCTAACGGGTACG,0.358
16,TCTTGTAGATCAACAGGAGGTTAAGAAAGATCGA,0.453
17,GCTCGGAGGACAAGGTCGGAGCTTTGTCCGTAGA,-0.159
18,TGAATGAGGTTGTAAGATCAGGGAACGTTGCAAA,-0.0386
19,AGAATAAGGTTATTAAGATCAGGGAATTGCGGTC,1.95
20,CCTAGGAGGCCAATCTGGGTCACTCAAGGCTTGA,1.21

row,Sequence,PBM binding z-score
1,GCATATAGGTAATACACGGTGAAAGTCCGATTGT,-0.0227
2,CCTTTCGGGTCACTGACAGGTTATAGCATTTGGA,3.86
3,CCTTGGAGGACAGAAGGTCAGAGCTGTCCGCTTT,1.12
4,CAAACTAGCTCACCGGAAGGTCAAAGTCCGCATG,2.8
5,ATCGAAAGGTCGTGAGATGAGTATACAGAAAGGC,3.09
6,CAGCCTAGGTTAGGGCCAGTATAGGAGGAACGTT,-0.611
7,GGAACGATGGCAAGTTGATAGCAGAGTTTGATGG,-0.469
8,ACTAGCAGGCCAAGCGTCACTCAAGATTAGTCCG,-0.477
9,AGGACGAGGGCAATGAGTTGATAGCACGGGTGGC,5.11
10,ATCGAAAGGTCGAGGTGAGAATAGAGAAAGGGAA,2.37
11,TCTATTAGTTGAAGGGGAACCGACGAGTCCGTTT,1.13
12,TCTTGTAGATCAACAGGAGGTTAAGATAGATCGA,0.488
13,CCTACTGGGACATCAGGTCATTGATATCAACGTT,1.99
14,CCTACCGGGCCATTCAGAGGTCATTGATCATATG,4.24
15,TCGAGTAGGTTACCAATGGGGCATTCATCTTTCT,0.117
16,GCGACTGGGGCATAAGCAGGTTACCATAACTTAA,-0.0344
17,TCTAGGTGGTCAAAGGTCACACACTCGAAATGCG,5.38
18,TAGAGTAGGTTACCAATGGGGCATTCAGCTTTCT,0.34
19,TCTTGTAGATCATAGGTTAAGAAAGCCGAAGCCT,0.86
20,AGAATGAGGTTATACGTAGATGAGGGAAGAAAGT,1.53
